Z-score data for 69 sequences are collected here from PubChem BioAssay AID1508600 (Functional Genomics Laboratory (NCATS/FGL), 2020).

Among all 53,000 sequences or so, about 3,700 (7%) were called active. This excerpt belongs to a sample that is enriched for actives. Unmarked numbers belong to inactive results.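 How the source made its calls: active means gene knockdowns whose robust z-score for IL-1 alpha signal is at least 2 or at most -2, so actives lie on both sides; inactive means the rest.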

The experiment is described as follows: Components of the Cytosolic LPS Sensing Pathway: Gene Identification via Genome-wide siRNA Screen.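 Further: robust z of the log signal after scaling to non-targeting control siRNA wells of the plate.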 The note with it: RAW264.7 macrophages, IL-1a HTRF, actives lie on both sides, screened at 100 nM (by protocol), cells primed 5 h with Pam3CSK4 first. In short, it runs like this: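 RAW264.7 mouse macrophages reverse-transfected with single siRNAs (100 nM final) for 48h, primed with Pam3CSK4 for 5 hours, then transfected with LipidA for 24 hour. Supernatant IL-1a read by HTRF; values normalized to negative-control median, log-transformed robust z-scores.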
A general note: TR-FRET usually uses a lanthanide donor and a delayed reading to cut background.
Regarding CCAGUGAUUAUCUUUAAUGTT against Slc9c1, the z-score is -0.435.

Take GGCUCUCUGGCUUACUAAGTT against Mrpl37: the z-score was 1.09.

For the sequence GUCAAGAAUAUUAUGACCCTT against Vamp8, the z-score was 0.516.

As to GGACAAAAAAAUAGAAGGATT against Rrbp1, the z-score is 0.344.

Consider GCCUGAUAGUGGUGGACAGTT against Tmem45a2, for which the z-score was 3.29 (active).

Turning to GGAUAUACAAAGGAACGCATT against Wdr20rt, the z-score is -0.862.

Regarding GGAUGAUAAAGACAAAGUATT against Ppm1g, the z-score is -0.921.

As for CGCUCUUUCAGCACAAGAATT against Zfp422, the z-score was -1.57.

Turning to GGACAUUUUUAUUAGUGGATT against Gtpbp8, the z-score is 1.04.

As to CCUAUACAUGCUACUGAACTT against Itga9, the z-score is -0.723.

As to GGGUUGAAAGAGCUUGCCATT against Vmn1r198, the z-score is -2.56 (active).

For CGAAAACUUCAUAGCUACATT against Hmg20a, the z-score was -1.95.

For the sequence CGAACACUAAGCUUUGAUATT against Rab11fip2, the z-score was -0.493.

On to CGCUAGCUUAUUUUCCGCCTT against Slc49a4, for which the z-score was 1.1.

Consider GGUUACCAUGUGAAGCAGGTT against Tnfrsf14, for which the z-score is -0.461.

With GCCCAUUGAUCCGGAGUAATT against Dusp28, the z-score was 0.252.

On to CCUACUACUUCGUUAUCCGTT against Chrna2, for which the z-score is 0.447.

Take GGUAAAUGACAACUUUCUUTT against Slco6b1: the z-score is 2.92 (active).

As for GGCUUGAGACUUAAAACGGTT against Lztfl1, the z-score was 0.583.

On to GCUUAGAGCUUCAUAUAGCTT against Tlr12, for which the z-score is -0.367.

As to GGAGAACGUGGUACAAAGUTT against Sncg, the z-score is -1.27.

For GGGAGAAUUUUUGUGCAAGTT against Capza3, the z-score is 0.437.

Take CGCAACCUGUCACAUAAUATT against Bmpr2: the z-score was -0.238.

Turning to GGUCCACAAUGGCAUCAUATT against Elf4, the z-score was 2.13 (active).

In the case of GUCUGCAUCACCUUCACCATT against Lhb, the z-score is -0.301.

Regarding CACCGUAAUAAUCACACUATT against Zfp667, the z-score was -0.854.

In the case of GGUGUGGGUGACAAGGUUATT against Tymp, the z-score is 0.153.

As to GGAAACUUGUUGAAGAGAUTT against Ptprz1, the z-score is 2.37 (active).

On to CCCUUGCCUCAAAGAUCUUTT against Tex48, for which the z-score is 0.633.

GGAGCUUAGCCUCUGUAUGTT against Gatd3a: the z-score was -0.86.

For GGUUUACUUCCCAUACCUGTT against Pold1, the z-score is 0.701.

For the sequence CCACUAAUCUUCUUCUACATT against Olfr1311, the z-score is -2.08 (active).

Regarding GGUGUUCUUUGACAGUGCCTT against Atp5d, the z-score was 0.107.

Take GGACAUUCUUUAAGAAGAUTT against Tjp3: the z-score was -0.584.

As for GGAAAGAUUGUACCAGUUGTT against Cmpk1, the z-score was 2.58 (active).

Take GGCCAUUCUGGAAACUCCATT against Foxp4: the z-score was -0.0644.

Regarding GUGGACUUUUAGCAAUCAGTT against Olfr98, the z-score is -1.55.

For GGAGGUGCGCUUCUUUAACTT against Chst5, the z-score is 0.24.

As for GCCACUCCUAUGAGUGUUATT against Cdk18, the z-score was 0.236.

Consider GGUAGAGCUAAGUAAAGAGTT against Pwp1, for which the z-score was -0.977.

GGAGAUCCAAGAGAAAUUUTT against Csf3r: the z-score was 1.18.

In the case of GGAAGUUCGUGGAAGGCAATT against Pck1, the z-score was 0.188.

For GGGACAAUUAGAAAGACAUTT against Mtif2, the z-score is 0.982.

As to GCUGCAUUACAAGCCCAACTT against Zfp414, the z-score was -0.218.

Turning to GCCAGUUUAAGUCUCUCCATT against Tmem168, the z-score is -2.37 (active).

As to GGGCUAAAUUCAUGGGUUCTT against Timp1, the z-score was 0.681.

For the sequence GCUUCACAGAAGCUUUGUGTT against Ccl4, the z-score is -0.156.

With CCUGAUCUUGCACUCGAUGTT against Tbx6, the z-score is 0.422.

For the sequence GGCUAAGACUAUGUUGUAATT against Smcp, the z-score was -1.48.

Regarding GGUAUUUGUGCCAAUUGCCTT against Ccr6, the z-score is -0.302.

Regarding GGGAUGCUUUGUUGCUGUUTT against Olfr836, the z-score was 0.296.

Turning to GGAAGACUUUGAAUACCACTT against Slc4a2, the z-score was 0.457.

Consider GGCUACACUCUGACAGCACTT against Znhit2, for which the z-score was -0.666.

For the sequence CAAUCCUCAACGAUUACAUTT against Ncor1, the z-score is 2.05 (active).

With GCGGAGAAUAACAUAUCUCTT against Fut8, the z-score was -0.521.

With GGACAAAUCAGUUCUGCGUTT against Car13, the z-score was 0.105.

Consider GGAACUAUUUUUUACCCAATT against Dclre1a, for which the z-score is -0.497.

In the case of GGCUCAGAUUUUGUGAUUCTT against Olfr894, the z-score is -1.44.

Turning to GGAAUGUAAGAACCCUUGCTT against Adam19, the z-score was 1.77.

For the sequence GGAGUUCGUACCCUUAUCCTT against Rtel1, the z-score was -2.2 (active).

Regarding GCCCAUGACCAGUUCAAGUTT against Actn4, the z-score was 0.63.

As for GCCCAAGCAGUUCAUUCAUTT against Epc2, the z-score is 0.665.

With GGACUGGAAGAAUUUUUUGTT against Mrpl47, the z-score is 0.293.

In the case of GCAACUGGUGAUAAGGUGUTT against Flywch1, the z-score is 0.486.

On to GGCCCUGUGUUUAUCAAAGTT against Cntn3, for which the z-score was 0.814.

On to GGCUAAGGAAUGUCAAUAATT against Dnajc5g, for which the z-score is 0.0787.

Regarding GGCGCAUUACCAGAGCUUCTT against Tnpo2, the z-score is -0.425.

On to GGACUUGGAAGUAAUUUUCTT against C230071H18Rik, for which the z-score was 2.06 (active).

As for GCCUAACCAACAAUUCUACTT against Oas1b, the z-score was 1.61.
